Test [1] deals with TRPC4 beta (transient receptor potential cation channel C4), mouse. Put plainly: activators of mouse TRPC4 channel, confirmation, cell-based, Fluo4 calcium, HEK293 TRPC4beta/mu-opioid, duplicates, 10 µM (AID 2426;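 active = fluorescence ratio normalized to control raised more than 50% in primary screen plus both repeat runs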;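 as to activation: percent rise of integrated ratio over buffer wells lacking compound which define 0%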). The following applies: Fluo4 calcium fluorescence, at 10 µM; active compounds read high.
In test [2] the test system is transient receptor potential cation channel C4 beta (TRPC4), mouse. Put plainly: activators of mouse TRPC4 channel, confirmation, cell-based, second round, Fluo4, HEK293 TRPC4beta/mu-opioid, 1 µM (AID 2461;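 active = primary screen active and over 50% activation in each of two duplicate runs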). The following applies: Fluo4 calcium fluorescence, at 1 µM; active compounds read high.
In test [3] the test system is TRPC4 (transient receptor potential cation channel C4 beta), mouse. Put plainly: positive allosteric modulators of mouse TRPC4, confirmation, cell-based, second round, Fluo-4, HEK293 TRPC4beta/mu-opioid, 1 µM (AID 2554). The note with it: DAMGO EC20, Fluo-4 calcium flux, at 1 µM; active compounds read high. A general note: Calcium assays in cells follow changes in intracellular calcium, usually with a dye or a luminescent sensor.

The subject of test [4] is TRPC4 beta (transient receptor potential cation channel C4), mouse. Put plainly: positive allosteric modulators of mouse TRPC4, confirmation, cell-based, Fluo-4, HEK293 TRPC4beta/mu-opioid (AID 2555;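 active = primary screen hit whose calcium fluorescence ratio, in both repeats, exceeds the weak agonist control mean by 3 SD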). The note with it: DAMGO EC20, Fluo-4 calcium flux, at 10 µM; active compounds read high.
The target of test [5] is Short transient receptor potential channel 4 (Mus musculus) (UniProt Q9QUQ5). Put plainly: inhibitors of mouse TRPC4 channel, confirmation, cell-based, Fluo4, HEK293 TRPC4beta/mu-opioid (AID 2636;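 active = calcium signal cut by more than 3 SD below the full-agonist control yet still positive, in both repeats and the earlier primary screen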). The note with it: DAMGO, Fluo4 calcium flux, at 10 µM; active compounds read high.
Sequence of Short transient receptor potential channel 4 (Mus musculus) (Q9QUQ5 whole entry, looked up): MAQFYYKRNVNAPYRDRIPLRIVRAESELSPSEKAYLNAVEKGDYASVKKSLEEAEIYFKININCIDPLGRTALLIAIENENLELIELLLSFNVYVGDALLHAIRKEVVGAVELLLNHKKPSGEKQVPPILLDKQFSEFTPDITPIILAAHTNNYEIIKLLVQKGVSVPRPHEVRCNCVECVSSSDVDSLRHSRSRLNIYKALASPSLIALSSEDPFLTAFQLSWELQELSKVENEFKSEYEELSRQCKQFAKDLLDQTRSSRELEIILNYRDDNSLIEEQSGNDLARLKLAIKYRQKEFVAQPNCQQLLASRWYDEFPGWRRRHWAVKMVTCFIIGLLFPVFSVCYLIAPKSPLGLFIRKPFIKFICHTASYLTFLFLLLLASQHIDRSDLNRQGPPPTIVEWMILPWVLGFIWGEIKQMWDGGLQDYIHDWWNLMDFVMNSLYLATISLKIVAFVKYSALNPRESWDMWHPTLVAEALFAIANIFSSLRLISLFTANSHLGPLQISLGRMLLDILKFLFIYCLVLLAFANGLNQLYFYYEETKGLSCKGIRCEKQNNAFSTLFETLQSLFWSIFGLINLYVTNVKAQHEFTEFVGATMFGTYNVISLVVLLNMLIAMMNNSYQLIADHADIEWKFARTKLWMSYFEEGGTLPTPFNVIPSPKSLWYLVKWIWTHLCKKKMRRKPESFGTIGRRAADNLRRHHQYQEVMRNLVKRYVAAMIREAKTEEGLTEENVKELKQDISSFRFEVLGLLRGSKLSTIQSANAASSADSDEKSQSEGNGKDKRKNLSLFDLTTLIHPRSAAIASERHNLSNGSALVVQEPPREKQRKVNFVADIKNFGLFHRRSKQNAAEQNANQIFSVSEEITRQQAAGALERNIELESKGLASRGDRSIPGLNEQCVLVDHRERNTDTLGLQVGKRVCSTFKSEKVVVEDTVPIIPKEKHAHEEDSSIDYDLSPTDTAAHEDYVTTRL
Test [6] shares this target. Put plainly: inhibitors of mouse TRPC4 channel, confirmation, cell-based, second round, Fluo4, HEK293 TRPC4beta/mu-opioid, 1 µM (AID 2637;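 active = calcium signal ratio cut to more than 3 SD under the fully stimulated control mean yet still positive, in both repeats and the primary screen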). The note with it: Fluo4 calcium flux, DAMGO, at 1 µM; active compounds read high.
Test [7] has the same target. Put plainly: mouse TRPC4 channel activators, dose response, cell-based, HEK293 TRPC4/mu-opioid, Fluo-4 calcium (AID 434937;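 active = primary screen activator hit with a dose response curve and TRPC4 channel activation at any tested dose; inactive = no activation, no dose response, or not a primary hit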).
The target is the same in test [8]. Put plainly: TRPC4 positive allosteric modulators, dose response, cell-based, HEK293 TRPC4/mu-opioid, Fluo-4 calcium, EC20 DAMGO (AID 434941;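 active = earlier screen potentiator hit that boosts the TRPC4 ion channel at some dose, with a dose response; inactive = no potentiation, no dose response, or not a prior hit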;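 also: calcium entry triggered by an EC20 dose of DAMGO at the co-expressed mu-opioid receptor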).
For test [9] the target is unchanged. Put plainly: mouse TRPC4 channel inhibitors, dose response, cell-based, HEK293 TRPC4/mu-opioid, Fluo-4 calcium (AID 434942;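 active = primary screen inhibitor hit that blocks the TRPC4 channel at some tested dose, yielding a dose curve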).
In test [10] the target is Short transient receptor potential channel 6 (Mus musculus) (UniProt Q61143). Put plainly: inhibition of mouse TRPC6 channel, confirmation, selectivity assay for TRPC4 inhibitor project, cell-based, HEK293, membrane potential dye, duplicate (AID 434948;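 active = active in primary screen and both duplicates, each dropping signal beyond three positive-control SD with fluorescence still positive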). The note with it: HEK293 TRPC6, membrane potential dye fluorescence, at 10 µM, stimulated with maximal-effect acetylcholine; active compounds read high.
Sequence of Short transient receptor potential channel 6 (Mus musculus) (Q61143 whole entry, looked up): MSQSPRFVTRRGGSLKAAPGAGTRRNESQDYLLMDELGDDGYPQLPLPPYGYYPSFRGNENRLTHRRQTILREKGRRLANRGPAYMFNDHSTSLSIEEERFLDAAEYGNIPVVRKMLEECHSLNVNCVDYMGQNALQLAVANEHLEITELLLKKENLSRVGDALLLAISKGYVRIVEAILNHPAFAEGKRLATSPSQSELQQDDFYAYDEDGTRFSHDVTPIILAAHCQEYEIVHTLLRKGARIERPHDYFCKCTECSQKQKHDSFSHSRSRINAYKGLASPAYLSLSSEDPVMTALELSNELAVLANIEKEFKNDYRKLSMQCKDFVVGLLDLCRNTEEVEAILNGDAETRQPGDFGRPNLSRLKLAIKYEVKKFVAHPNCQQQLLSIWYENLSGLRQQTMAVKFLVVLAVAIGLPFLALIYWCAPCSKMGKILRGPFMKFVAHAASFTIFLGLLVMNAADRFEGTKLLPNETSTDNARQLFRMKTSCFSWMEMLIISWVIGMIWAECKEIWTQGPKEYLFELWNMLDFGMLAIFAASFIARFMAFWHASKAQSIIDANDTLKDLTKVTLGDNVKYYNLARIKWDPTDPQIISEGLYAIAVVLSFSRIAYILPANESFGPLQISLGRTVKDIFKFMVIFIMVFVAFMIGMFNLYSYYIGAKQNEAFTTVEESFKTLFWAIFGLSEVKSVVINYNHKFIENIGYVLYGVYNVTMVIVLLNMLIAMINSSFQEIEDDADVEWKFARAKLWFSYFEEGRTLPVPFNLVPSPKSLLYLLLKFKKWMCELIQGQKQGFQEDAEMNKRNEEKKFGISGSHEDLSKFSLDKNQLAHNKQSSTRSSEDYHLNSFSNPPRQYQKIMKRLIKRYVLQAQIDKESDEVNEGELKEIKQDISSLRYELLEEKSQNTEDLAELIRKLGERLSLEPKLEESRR

Test [11] has the same target. The test is described as follows: activation of mouse TRPC6 channel, confirmation, selectivity assay for TRPC4 activator project, cell-based, HEK293, membrane potential dye, duplicate (AID 434950;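 active = membrane potential signal rise above negative control mean plus 3 SD in both duplicates, also active in the earlier TRPC4 screen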;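 as to activation: 0% = buffer only wells and 100% = acetylcholine maximal-effect wells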). The note with it: HEK293 TRPC6, membrane potential fluorescence, at 10 µM; active compounds read high.
The target is the same in test [12]. Put plainly: TRPC6 potentiation by TRPC4 potentiator hits, confirmation, selectivity assay for TRPC4 potentiator project, HEK293 cells, membrane potential dye, duplicate (AID 434952;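 active = compound raising the membrane signal above positive-control mean plus 3 SD in both repeats, and a primary screen hit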). The note with it: HEK293 TRPC6, membrane potential dye fluorescence, at 10 µM, maximal acetylcholine added after compound; active compounds read high.
Test [13] deals with Short transient receptor potential channel 4 (Mus musculus) (UniProt Q9QUQ5). Put plainly: calcium flux activators in TRPC4/5HT1a cells, counter-screen for TRPC4 activator project, cell-based, second counter screen, HEK293 TRPC4/5HT1a, Fluo-4 (AID 434977;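 active = calcium signal rise above buffer-control mean plus 5 SD in both duplicates, and also a hit in the primary screen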). The following applies: Fluo-4 calcium flux, at 10 µM; active compounds read high.
Test [14] in a line: calcium flux inhibitors in TRPC4/5HT1a cells, confirmation, counter-screen for TRPC4 inhibitor project, cell-based, second counter screen, HEK293 TRPC4/5HT1a, Fluo-4 (AID 434978;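 active = primary screen active whose calcium signal fell more than 3 SD beyond the full-serotonin control mean in both duplicate plates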;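 also: serotonin given first at submaximal then at maximal dose after compound preincubation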). The note with it: Fluo-4 calcium flux, at 10 µM, serotonin added to trigger calcium flux; active compounds read high.
Test [15] deals with TRPC4 (mouse), co-expressed with 5HT1a in HEK293. Put plainly: calcium flux potentiators in TRPC4/5HT1a cells, confirmation, counter-screen for TRPC4 potentiator project, cell-based, second counter screen, HEK293 TRPC4/5HT1a, Fluo-4 (AID 434979;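 active = signal rise over 3 SD above mean of control wells given weak agonist, in both repeats and first screen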). The note with it: Fluo-4 calcium flux, at 10 µM, serotonin added at its EC20 dose; active compounds read high.
Test [16] can be described thus: calcium flux activation in mu-opioid HEK293 cells, confirmation, counter-screen for TRPC4 activator project, cell-based, HEK293 mu-opioid receptor line (AID 449723;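 active = hit in primary screen, with calcium signal over 5 SD above buffer well mean in both duplicates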;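 also: counter screen cells carry the mu-opioid receptor alone and lack TRPC4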). The note with it: Fluo-4 calcium fluorescence, at 10 µM; active compounds read high.
Test [17] in a line: calcium flux enhancement in mu-opioid HEK293 cells, confirmation, counter-screen for TRPC4 allosteric potentiator project, cell-based, HEK293 mu-opioid receptor line (AID 449724;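 active = calcium signal rise more than 3 SD above the low-dose agonist control mean, in both duplicate plates and the primary screen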;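 also: HEK293 cells carrying mu-opioid receptor only with no TRPC4 channel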). The following applies: Fluo-4 calcium flux, at 10 µM, compound added before EC20 DAMGO stimulus; active compounds read high.

For some of these results: Measured potencies and affinities stand elsewhere. Active and inactive are the calls of the source.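 The calls were made as follows, unless noted: active = primary screen hit whose fluorescence ratio, in both repeats, exceeds the weak agonist control mean by 3 SD; inactive = the rest.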

As a reminder, the inhibition is the share of the control response that was lost under treatment.

As to `CCCN1CCC(NC(=O)Cc2cccc(C)c2)CC1`, the outcome in test [1], in test [2], in [3], in test [4], in test [5] and in [6] was inactive. In addition, the result in [7], in test [8], in [9], in test [10], in test [11] and in test [12] was inactive. Moreover, the result in [13], in test [14], in test [15], in test [16] and in [17] was inactive.
`Cn1c(SCCOc2ccccc2F)nc2ccccc2c1=O`: the result in [1], in [2], in test [3], in test [5], in test [6] and in test [7] was inactive. Moreover, the result in test [8], in test [9], in [10], in test [11], in [12] and in [13] was inactive. The result in [14], in test [15], in test [16] and in test [17] was inactive. The potentiation in test [4] was 10% (active).
`CC1CC(C)CN(CCCNC(=O)C2CCCN(c3ncnc4c3nc3n4CCCCC3)C2)C1` (stereo not drawn): the result in test [1], in [2], in [4], in test [5], in test [6] and in [7] was inactive. The result in [8], in test [9], in test [10], in test [11], in [12] and in test [13] was inactive. Besides, the result in test [14], in [16] and in [17] was inactive. The potentiation was 18% (active) in test [3] and 17.1% (active) in test [15].
Turning to `Cc1ccc(/C=N/NC(=S)NC2CCCCC2)o1`, the result in test [1], in [2], in test [3], in test [5], in test [6] and in test [7] was inactive. Besides, the outcome in test [8], in test [9], in test [10], in test [11], in test [12] and in test [13] was inactive. Also, the result in test [14], in test [16] and in test [17] was inactive. For the same compound, the potentiation in test [4] was 66% (active); in test [15], 85.1% (active).
`Cc1cc(OCC(=O)NNC(=S)NC(=O)c2ccc(Br)o2)ccc1Cl`: the result in test [1], in test [2], in [3], in [5], in [6] and in test [7] was inactive. For the same compound, the result in test [8], in test [9], in test [10], in test [11], in test [12] and in [13] was inactive. For the same compound, the outcome in [14], in test [15], in test [16] and in test [17] was inactive. Also, the potentiation in [4] is 10% (active).
Take `CC(=O)c1cccc(Nc2cc(C)nc3c(C)cc(C)cc23)c1`: the result in [1], in test [2], in test [3], in test [4], in [5] and in test [6] was inactive. Further, the result in test [7], in test [8], in test [9], in test [11], in [12] and in test [13] was inactive. For the same compound, the outcome in test [14], in test [15], in test [16] and in test [17] was inactive. The inhibition in [10] was 25.5% (active).
As to `COc1cc(/C=C2/SC(=O)NC2=O)ccc1OCc1ccccc1`, the outcome in test [1], in [2], in [3], in [4], in test [5] and in [6] was inactive. For the same compound, the result in test [7], in test [8], in test [9], in test [10], in [11] and in test [12] was inactive. For the same compound, the outcome in test [13], in [14], in [15], in test [16] and in test [17] was inactive.
Regarding `CCCN1Cc2cccc(C(=O)N3CCN(c4cc(Cl)ccc4C)CC3)c2C1=O`, the result in test [1], in [2], in [3], in [5], in test [6] and in test [7] was inactive. In addition, the outcome in test [8], in test [9], in test [10], in test [11], in [12] and in test [13] was inactive. Further, the outcome in test [14], in test [16] and in test [17] was inactive. Moreover, the values for the potentiation in [4] and in [15] were 81% (active) and 49.8% (active), respectively.
Turning to `Cn1c(=O)c2c(nc(SCCN3CCCCC3)n2Cc2ccccc2)n(C)c1=O`, the outcome in test [1], in test [2], in [3], in test [5], in test [6] and in [7] was inactive. Moreover, the result in [8], in test [9], in [10], in test [11], in test [12] and in [13] was inactive. For the same compound, the result in test [14], in [16] and in [17] was inactive. Also, the potentiation was 36% (active) in test [4] and 50.5% (active) in test [15].
With `COC(=O)C(CC(=O)Nc1cc(C)ccc1C)Nc1ccccc1OC` (stereo not drawn), the result in [1], in [2], in [3], in test [4], in [5] and in test [6] was inactive. The result in test [7], in test [8], in test [9], in test [10], in [12] and in test [13] was inactive. The result in test [14], in test [15], in test [16] and in test [17] was inactive. The activation in [11] was 40.5% (active).
Consider `COC(=O)c1ccc(/C=N/N2CCN(Cc3ccc(C)cc3C)CC2)cc1`, for which the outcome in test [1], in [2], in test [5], in test [6], in [7] and in [8] was inactive. Also, the outcome in test [9], in [10], in [11], in test [12], in test [13] and in [14] was inactive. The outcome in [16] and in test [17] was inactive. In addition, the potentiation in test [3] is 6% (active); in [4], 22% (active); in test [15], 28.6% (active).
As for `CCN(CC)c1ccc(CNc2nc3ccccc3n2CCN2CCCCC2)cc1`, the activation in test [1] is 109% (active). For the same compound, the result in [2], in test [3], in test [4], in [5], in [6] and in test [7] was inactive. In addition, the outcome in test [8], in test [9], in test [10], in test [11], in test [12] and in test [13] was inactive. Further, the outcome in [14], in test [15], in test [16] and in test [17] was inactive.
As to `Cc1ccc(C(=O)C[n+]2cccc3cc(C)ccc32)cc1`, the outcome in test [1], in test [2], in test [3], in test [4], in test [5] and in test [6] was inactive. Further, the result in test [7], in [8], in test [9], in [10], in test [11] and in test [12] was inactive. In addition, the result in [13], in [14], in [15], in test [16] and in test [17] was inactive.
Turning to `O=C(C1=C[C@H](c2ccc(C(F)(F)F)cc2)C[C@H](OCCCCO)O1)N1CCOCC1`, the result in test [1], in [2], in test [3], in [4], in [5] and in test [6] was inactive. For the same compound, the result in test [7], in test [8], in test [9], in [10], in test [12] and in test [13] was inactive. In addition, the result in test [14], in test [15], in test [16] and in [17] was inactive. In addition, the activation in test [11] is 27.5% (active).
